For assay [1], the target named is Cellular tumor antigen p53 (Homo sapiens) (UniProt P04637). The assay can be described thus: Primary qHTS for small molecule compounds that upregulate eGFP-tagged delta133p53alpha (in N-terminal) cells. (AID 2060322). Further: nearly all actives have a fitted effect of over 75% in size.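 On activation: cells pre-induced with doxycycline then dosed without doxycycline; series mostly up to about 56 µM; 0% = DMSO vehicle and 100% = reference activator.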 As to conditions: NCI-H358 eGFP-delta133p53alpha fluorescence, 24 h; activation: hits give high values. Put shortly:
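NCI-H358 cells pre-induced 24 h with 10 ng/ml doxycycline for eGFP-delta133p53alpha, plated dox-free and exposed 24 h at 37C to titrated compounds. Fixed, Hoechst-stained; gated GFP peak intensity by laser scanning cytometry, normalized to DMSO (0%) and 57.5 uM 5-azacytidine (100%).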
On the technique in general: Quantitative high-throughput screening tests each substance at several concentrations.

Assay [2] is described as follows: BET inhibitor-based combinations targeting novel dependencies in MECOM-rearranged (r) AML: OCI-AML3 cell line (AID 2202232). Further: nearly all actives have a fitted effect of over 35% in size.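 On viability (% of control): series mostly up to about 46 µM; plate controls were DMSO vehicle wells for no effect and wells without cells for full effect.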 As to conditions: Potency: OCI-AML3 viability. Put shortly: (§1)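 Here, 11-point titrations of each agent were applied to 500 seeded cells and incubated 48 hr; CellTiter-Glo signal, scaled against DMSO and empty wells, was integrated as AUC, then Z-scored within the individual line.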

Assay [3] in a line: BET inhibitor-based combinations targeting novel dependencies in MECOM-rearranged (r) AML: MV-4-11 cell line (AID 2202233). Further: nearly all actives have a fitted effect of over 45% in size. Put shortly: (§2)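 Normalized to DMSO and empty-well controls, the luminescence data from CellTiter-Glo after 48 hr drug exposure were fitted across 11 concentrations. Reported metrics are area under the dose-response curve and its Z-transformed form.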
Assay [4] in a line: BET inhibitor-based combinations targeting novel dependencies in MECOM-rearranged (r) AML: UCSD-AML1 cell line (AID 2202235). Further: nearly all actives have a fitted effect of over 40% in size.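 On viability (% of control): series mostly up to about 46 µM; plate controls were DMSO vehicle wells for no effect and blank wells for full effect.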 In a few lines:
as §2

Assay [5] can be described thus: BET inhibitor-based combinations targeting novel dependencies in MECOM-rearranged (r) AML: HNT-34 cell line (AID 2202234). Further: nearly all actives have a fitted effect of over 35% in size.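 On viability (% of control): plate controls were vehicle wells for no effect and cell-free wells for full effect.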 In a few lines:
as §2

The nature of assay [6]: BET inhibitor-based combinations targeting novel dependencies in MECOM-rearranged (r) AML: AML-191 cell line (AID 2202236; further: nearly all actives have a fitted effect of over 35% in size;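 on viability (% of control): plate controls were vehicle wells for no effect and wells without cells for full effect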). In a few lines: as §1
Assay [7] can be described thus: BET inhibitor-based combinations targeting novel dependencies in MECOM-rearranged (r) AML: AML-194 cell line (AID 2202237; further: nearly all actives have a fitted effect of over 40% in size;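 on viability (% of control): plate controls were vehicle wells for no effect and wells without cells for full effect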). In a few lines:
as §1

SMILES strings stand for the structures. Values joined by “and” are separate entries in the source; they are usually repeats but may differ in a detail not shown here. Identical values can stand only once. Results filed as inconclusive are left out. Unmarked numbers belong to inactive results. Active and inactive are the calls of the source. The call rests on the fitted dose curve; in most records, active means well fitted curve in the direction sought with a large enough effect; inconclusive means small, poorly fitted or top-dose-only effect, or another doubt; inactive means no such curve, though single readings can be large; an effect the other way counts as inactive or inconclusive. Residues, ends and D or L forms follow the SMILES beside them. *: point of attachment. Cbz = O=C(OCc1ccccc1)*
Potency means the concentration at half of the fitted maximal effect.

Chain of Cellular tumor antigen p53 (Homo sapiens) (P04637 whole entry, looked up): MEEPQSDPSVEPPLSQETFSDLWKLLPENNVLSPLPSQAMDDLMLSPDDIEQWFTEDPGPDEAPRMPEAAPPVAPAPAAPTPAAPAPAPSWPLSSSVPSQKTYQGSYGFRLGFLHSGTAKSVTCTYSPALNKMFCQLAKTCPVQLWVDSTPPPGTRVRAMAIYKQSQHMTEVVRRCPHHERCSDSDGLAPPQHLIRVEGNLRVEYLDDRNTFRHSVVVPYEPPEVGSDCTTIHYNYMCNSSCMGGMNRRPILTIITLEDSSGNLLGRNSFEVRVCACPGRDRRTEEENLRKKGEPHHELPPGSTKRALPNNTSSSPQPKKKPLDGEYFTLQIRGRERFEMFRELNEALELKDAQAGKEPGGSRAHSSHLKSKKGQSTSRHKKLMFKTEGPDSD

Consider `CC1(CN2CCC(n3c(=O)[nH]c4ccccc43)CC2)OCc2ccccc2-n2cccc21` (centres undefined), for which the activation in assay [1] was -25.4% and -3.95%. Besides, the Potency in assay [2] was 16600 nM (active); in assay [3], 14800 nM (active). In assay [4], the Potency entry was “inactive”.

Consider `Oc1cc2c(cc1O)C1c3ccc(O)c(O)c3OCC1(O)C2` (centres undefined), for which the activation in assay [1] is -7.38%. Moreover, the Potency in assay [2] is 23500 nM (active); in assay [3], 23500 nM (active); in assay [4], 20900 nM (active).

Take `Cc1ccc(S(=O)(=O)Nc2nc3ccccc3nc2Nc2ccc3nsnc3c2)cc1`: the activation in assay [1] is 6.55%. The Potency entry in assay [2], in assay [3], in assay [5], in assay [4], in assay [6] and in assay [7] was “inactive” throughout.

Turning to `Nc1nc2[nH]cc(CCc3ccc(C(=O)N[C@@H](CCC(=O)O)C(=O)O)cc3)c2c(=O)[nH]1`, in assay [1], the activation was -41.3%. The Potency was 662 nM (active) in assay [2], 372 nM (active) in assay [3], 1050 nM (active) in assay [4] and 525 nM (active) in assay [6]. The Potency entry in assay [5] and in assay [7] was “inactive” throughout.

Consider `Oc1ccc(C2=Cc3ccc(O)cc3OC2)cc1`, for which the activation in assay [1] is 5.86%. Moreover, the Potency in assay [2] was 525 nM (active); in assay [3] it was 662 nM (active); in assay [5], 1180 nM (active); in assay [4] it was 1320 nM (active); in assay [6], 2950 nM (active); in assay [7], 10500 nM (active).

On to `CCCc1cc(C(N)=S)ccn1`, for which, in assay [1], the activation is -10.9% and -12.4%. Further, the Potency entry in assay [2], in assay [3], in assay [5], in assay [4], in assay [6] and in assay [7] was “inactive” in each case.

Turning to `Cc1ccc(C(=O)c2cc(O)c(O)c([N+](=O)[O-])c2)cc1`, in assay [1], the activation was 1.67% and 0.973%. In addition, the Potency result in assay [2], in assay [3], in assay [5], in assay [4] and in assay [7] was “inactive” each time.

On to `COc1cccc2c1CCCC2CCCN1CCN(C2CCCCC2)CC1` (centres undefined), for which, in assay [1], the activation was 0.872%. Besides, the Potency is 11800 nM (active) in assay [2], 16600 nM (active) in assay [3] and 5900 nM (active) in assay [6]. Moreover, the Potency result in assay [7] was “inactive”.

Consider `CO[C@@H](C(=O)N1Cc2[nH]nc(NC(=O)c3ccc(N4CCN(C)CC4)cc3)c2C1)c1ccccc1`, for which the activation in assay [1] is 20.9%. In addition, the Potency was 1860 nM (active) in assay [2], 148 nM (active) in assay [3] and 148 nM (active) in assay [4].

For `COc1cccc([C@@H](C)NCCCc2ccccc2Cl)c1`, in assay [1], the activation was -21.4%. For the same compound, the values for the Potency in assay [2], in assay [3] and in assay [7] were 16600 nM (active), 20900 nM (active) and 23500 nM (active), respectively.

With `COc1ccc2c3n(c(=NC(=O)c4cccnc4)nc2c1OC)CCN3`, in assay [1], the activation is -16.5%. In addition, the Potency in assay [2] was 235 nM (active); in assay [3], 148 nM (active); in assay [5], 332 nM (active); in assay [6] it was 468 nM (active); in assay [7] it was 1180 nM (active).

Turning to `CNC(=O)Nc1ccc(-c2nc(N3CC4CCC(C3)O4)c3cnn(C4CCC5(CC4)OCCO5)c3n2)cc1`, in assay [1], the activation is 8.27%. For the same compound, the figures for the Potency in assay [2], in assay [3] and in assay [6] were 105 nM (active), 166 nM (active) and 29.5 nM (active), respectively.

As to `CN[C@H]1CCc2cc(OC)c(OC)c(OC)c2-c2ccc(OC)c(=O)cc21`, the activation in assay [1] is 7.86%. Besides, the Potency in assay [2] is 93.4 nM (active); in assay [3], 105 nM (active); in assay [5], 83.3 nM (active); in assay [4] it was 105 nM (active); in assay [6], 105 nM (active); in assay [7] it was 105 nM (active).

Consider `NS(=O)(=O)c1ccc(NC2=CC(=O)c3ccccc3C2=O)cc1`, for which the activation in assay [1] is 4.73%. Besides, the Potency is 5250 nM (active) in assay [2], 833 nM (active) in assay [3] and 4680 nM (active) in assay [6]. For the same compound, the Potency entry in assay [4] and in assay [7] was “inactive” in each case.

Regarding `CCOC(=O)[C@@H](N)CCC(=O)N[C@@H](CSCc1ccccc1)C(=O)N[C@@H](C(=O)OCC)c1ccccc1`, the activation in assay [1] is -1.42%. The Potency in assay [2] was 10500 nM (active); in assay [3], 18600 nM (active); in assay [5], 26300 nM (active); in assay [6] it was 16600 nM (active).

As to `Nc1nc(=O)n([C@H]2C[C@H](O)[C@@H](CO)O2)cc1F`, the activation in assay [1] is -4.59%. Moreover, the Potency was 132 nM (active) in assay [2], 14.8 nM (active) in assay [3], 186 nM (active) in assay [6] and 742 nM (active) in assay [7].

Regarding `CN1C(=O)c2sccc2N(C)c2nc(Nc3ccc(S(N)(=O)=O)cc3)ncc21`, the activation in assay [1] is -6.75%. Also, the Potency in assay [2] is 1660 nM (active); in assay [3], 1050 nM (active); in assay [5], 934 nM (active); in assay [4], 2350 nM (active); in assay [6], 3720 nM (active); in assay [7], 2350 nM (active).

Regarding `CCOC(=O)[C@H](CCc1ccccc1)N[C@H]1CS[C@H](c2cccs2)CN(CC(=O)O)C1=O`, in assay [1], the activation is -24.3% and -1.2%. The Potency in assay [2] and in assay [3] was 20900 nM (active) throughout. In addition, in assay [4], the Potency entry was “inactive”.

Regarding `CCc1cc(C(N)=S)ccn1`, the activation in assay [1] is -7.53% and 9.71%. Moreover, the Potency result in assay [2], in assay [3], in assay [5], in assay [4], in assay [6] and in assay [7] was “inactive” each time.

In the case of `CC(C)C[C@@H](C=O)NC(=O)[C@H](CC(C)C)NC(=O)[C@H](CC(C)C)NC(=O)OCc1ccccc1` (Cbz-Leu-Leu-Leu-aldehyde), the Potency in assay [1] was 2730 nM (active); in assay [2], 1860 nM (active); in assay [3], 2350 nM (active); in assay [5], 2350 nM (active); in assay [4], 2950 nM (active); in assay [6], 2350 nM (active). The Potency in assay [7] was 2630 nM (active).

For `Cn1cc(C2=C(c3c4n(c5ccccc35)CCC(CN)C4)C(=O)NC2=O)c2ccccc21` (centres undefined), the Potency is 27300 nM (active) in assay [1], 4810 nM (active) in assay [3] and 5390 nM (active) in assay [5]. The viability (% of control) is 88.4% [at 8.46 µM] in assay [2], 97.4% [at 8.46 µM] in assay [4] and 98.9% [at 8.46 µM] in assay [7].

The record behind these values is PubChem BioAssay (NCATS).
